Out of some 1,300 compounds screened, about 150 (12%) were called active. About 30% were inconclusive and are not listed. Many of the other results were omitted from the sample, so actives are more common in it than they were. Values without a mark were called inactive. The call rests on the fitted dose curve; in most records, active means well fitted cell-killing curve with a large enough effect; inconclusive means small, poorly fitted or top-dose-only effect, or effect the other way; inactive means flat fitted curve, though single readings scatter.
Experiment: qHTS of small molecules that selectively kill Giardia lamblia: Hit Validation in HepG2 cytotox;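 further: compound exposure lasted overnight at 37 deg C; nearly all actives have a fitted effect of over 55% in size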;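 on activity change, negative = cytotoxicity: viability measured as cellular ATP by ATPLite luminescence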
Conditions: cell viability; Potency: HepG2 cytotoxicity; series mostly up to 38.3 µM; activity change, negative = cytotoxicity: at the top concentration
Summary of the method: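 Counterscreen cytotoxicity: ATPLite luminescence (15 min, room temperature) measured in HepG2 cells exposed overnight at 37 deg C to pin-transferred compound (23 nL) after overnight pre-incubation.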
On the % scale 0 is the no-effect control and ±100 the full control effect; potency means the concentration at half of the fitted maximal effect.

SMILES	activity change, negative = cytotoxicity	Potency
Cc1nc2c(o1)C(=O)c1ccccc1C2=Nc1ccccc1	–	4.65 µM (active)
CCOc1ccc(-c2c(C(=O)N/N=C/c3ccc(C)s3)nnn2-c2nonc2N)cc1	11%	–
CC(C)(C)n1nc(-c2ccc(Cl)cc2)c2c(N)ncnc21	5.62%	–
Cn1c(=O)c(=O)n(C)c2cc([N+](=O)[O-])c(N3CCOCC3)cc21	-8.79%	–
O=C(CCCn1cnc([N+](=O)[O-])n1)Nc1ccc(F)c(Cl)c1	-2.31%	–
O=[N+]([O-])c1[nH]cnc1/C=C/c1ccccc1	-0.0224%	–
CN(C(=O)CN1CCN(c2ccc([N+](=O)[O-])cn2)CC1)c1ccccc1	22.4%	–
CC(=O)Nc1nc(-c2cc([N+](=O)[O-])cs2)cs1	1.82%	–
O=C(Nc1ccc(S(=O)(=O)N2CCOCC2)cc1)c1ccc([N+](=O)[O-])o1	–	13.1 µM (active)
Cc1ccc(CC(=O)Nc2ncc([N+](=O)[O-])s2)cc1	3.03%	–
COc1ccc(-c2nn(-c3ccccc3)cc2C(=O)N/N=C/c2ccc([N+](=O)[O-])o2)cc1	16.4%	–
CN(C)C(=O)c1cc([N+](=O)[O-])cc([N+](=O)[O-])c1N(C)C	3.41%	–
CC(=O)N1CCc2c(sc(NC(=O)c3ccc([N+](=O)[O-])o3)c2C#N)C1	–	3.29 µM (active)
CCOC(=O)Cc1csc(SCC(=O)NC2CCCCC2)n1	11.9%	–
COc1ccccc1NC(=O)C(=O)N/N=C/c1ccc([N+](=O)[O-])s1	-5.67%	–
COc1ccc(-n2nc([N+](=O)[O-])c(=NCc3cccnc3)n2O)cc1	11.3%	–
CN(C(=O)c1ccc(F)c(S(=O)(=O)N2CCOCC2)c1)C1CCCCC1	13.1%	–
O=C(COc1cccnc1[N+](=O)[O-])Nc1ccc2c(c1)CCC2	27.1%	–
NC(=O)c1oc2ccccc2c1NC(=O)c1ccc([N+](=O)[O-])o1	–	2.61 µM (active)
CC(C)CC(=O)Nc1ncc([N+](=O)[O-])s1	4.4%	–
O=C(Cc1ccccc1)Nc1nnc(-c2cccs2)s1	-2.94%	–
O=C(Nc1ccc2oc(-c3ccncc3)nc2c1)c1ccc([N+](=O)[O-])o1	–	16.5 µM (active)
Cc1ccc(C(=O)NC(=O)OCCn2c(C)cnc2[N+](=O)[O-])cc1	-9.61%	–

SMILES	activity change, negative = cytotoxicity	Potency
O=[N+]([O-])C(/C=C(\Cl)[N+](=O)[O-])=C(N1CCCCC1)N1CCCCC1	2.12%	–
Cc1ncc([N+](=O)[O-])n1CCOC(=O)NC(NCc1cccnc1)C(Cl)(Cl)Cl (configuration not stated)	-2.24%	–
Cc1ccc(CSc2nc3ccncc3[nH]2)cc1	–	0.369 µM (active)
CCN(CC(=O)NCc1cccs1)C(=O)c1ccc([N+](=O)[O-])o1	-18.8%	–
Cn1nc(N)c2c(-c3ccccc3)c(C#N)c(N)nc21	6.82%	–
COc1cccc(CN=c2c([N+](=O)[O-])nn(-c3ccccc3C)n2O)c1	8.23%	–
O=c1c([N+](=O)[O-])cccn1Cc1ccc(F)cc1Cl	-5.01%	–
CC(=O)CSc1ccc(-c2nc3ccccc3[nH]2)cn1	–	14.7 µM (active)
O=[N+]([O-])c1nn(-c2ccc3c(c2)OCCO3)n(O)c1=NCCCO	6.86%	–
CS(=O)(=O)N1CCN(c2ccc(NC(=O)c3ccc([N+](=O)[O-])o3)cc2)CC1	–	3.69 µM (active)
O=Nc1c2ccc[nH]c-2c2ccc([N+](=O)[O-])cc12	10.8%	–
O=C(c1ccc([N+](=O)[O-])o1)N1CCN(c2nc3ccc(F)cc3s2)CC1	-10.1%	–
Cc1nc2ccccn2c1C(=O)N/N=C/c1ccc([N+](=O)[O-])o1	–	14.7 µM (active)
O=C(Nc1nnc(SCC(=O)N2CCOCC2)s1)c1ccccc1	–	2.33 µM (active)
COc1ccc(NC(C)C(=O)N/N=C/c2ccc([N+](=O)[O-])s2)cc1 (configuration not stated)	-17.2%	–
COc1ccc(C(C)=O)cc1COc1cccnc1[N+](=O)[O-]	4.35%	–
Cc1cnc([N+](=O)[O-])n1CCOC(=O)NC(=O)c1c(F)cccc1F	5.53%	–
Cc1cnc([N+](=O)[O-])n1CCOC(=O)NC(=O)c1ccccc1	17.1%	–
CCc1nc2cc([N+](=O)[O-])c([N+](=O)[O-])cc2[nH]1	17.5%	–
CCNc1ccc(N=Nc2c(C)n(C)n(-c3ccccc3)c2=O)cc1	1.86%	–
CN(C)c1ccc(/C=C(/NC(=O)c2ccccc2)C(=O)N/N=C/c2ccc([N+](=O)[O-])c(O)c2)cc1	9.79%	–
CC1C/C(=C/c2ccncc2)C(=O)/C(=C/c2ccncc2)C1 (configuration not stated)	–	2.07 µM (active)
O=c1sc(N2CCN(c3ccc(F)cc3)CC2)nc2ccsc12	21.6%	–

SMILES	activity change, negative = cytotoxicity	Potency
CC(NC(=O)COc1cccnc1[N+](=O)[O-])c1ccc(Cl)cc1Cl (configuration not stated)	8.39%	–
Cc1cc(=O)oc2cc(O)c(N=Nc3ccccc3)cc12	-10.3%	–
COc1ccc(S(=O)(=O)N2CCOCC2)cc1NC(=O)COc1cccnc1[N+](=O)[O-]	4.96%	–
CCn1c(=NC(=O)c2cccc(N3C(=O)CCC3=O)c2)sc2c(OC)ccc(OC)c21	15.5%	–
CCCn1c(NC(=O)c2ccc([N+](=O)[O-])o2)nc2ccccc21	-29.1%	–
COc1ccccc1-c1nnc(C2CCN(S(=O)(=O)c3cccc([N+](=O)[O-])c3)CC2)o1	-11.8%	–
Cc1ccc(S(=O)(=O)CC(=O)Nc2ncc([N+](=O)[O-])s2)cc1	1.79%	–
O=C(COc1cccnc1[N+](=O)[O-])Nc1cc(Cl)ccc1Cl	20%	–
O=[N+]([O-])c1ccc(N=NN(CCO)CCO)cc1	1.05%	–
O=C(Nc1nccs1)c1cc([N+](=O)[O-])ccc1Cl	-1.08%	–
COC(=O)c1ccc(Nc2ccc3nonc3c2[N+](=O)[O-])cc1	12.5%	–
COc1ccc(-c2ncn(CCC#N)c2[N+](=O)[O-])cc1	5.4%	–
O=c1c(-c2cccc([N+](=O)[O-])c2)[n+]([O-])c2ccccc2n1O	15.3%	–
Cc1ccc(S(=O)(=O)N2[C@@H](c3ccc(Cl)cc3)C(C(=O)O)=CC[C@H]2c2cccc(Cl)c2)cc1	4.59%	–
COc1cc(/C=C2\SC(=O)N(Cc3ccc(F)cc3)C2=O)cc([N+](=O)[O-])c1O	-2.93%	–
N/C(=N/OC(=O)c1ccc(Cl)cc1)c1ncc([N+](=O)[O-])s1	13.6%	–
O=C(Nc1cccc(Cl)c1N1CCOCC1)c1ccc([N+](=O)[O-])o1	2.72%	–
NS(=O)(=O)c1ccc(Nc2ncccc2[N+](=O)[O-])cc1	7.7%	–
O=[N+]([O-])c1nn(-c2ccc3c(c2)OCCO3)n(O)c1=NC1CCCCCC1	1.36%	–
CCC(C)Nc1ccc(NC(C)CC)cc1 (configuration not stated)	–	0.165 µM (active)
Cc1ncc([N+](=O)[O-])n1CCOC(=O)NC(NCc1ccccc1)C(Cl)(Cl)Cl (configuration not stated)	6.73%	–
Cc1[nH]n(C2=NCCS2)c(=O)c1N=Nc1cccc(C(F)(F)F)c1	–	4.65 µM (active)
O=[N+]([O-])c1nn(-c2ccc3c(c2)OCCO3)n(O)c1=NCc1ccc(F)cc1	23.9%	–

SMILES	activity change, negative = cytotoxicity	Potency
COc1cccc2sc(N3CCN(C(=O)c4ccc([N+](=O)[O-])o4)CC3)nc12	5.93%	–
C=CCNC(=O)c1ccccc1NC(=O)COc1ccccc1	8.16%	–
O=C(c1ccco1)N1CCN(c2c([N+](=O)[O-])nn(-c3ccc(Cl)cc3)[n+]2[O-])CC1	-1.34%	–
O=C(c1ccc([N+](=O)[O-])o1)N1CCc2ccccc2C1	5.56%	–
COc1ccc2nc(COC(=O)c3cccc([N+](=O)[O-])c3)c(C(C)=O)[n+]([O-])c2c1	27.3%	–
Cc1cccc(-n2ncc3c(N4CCCC4)ncnc32)c1	–	2.07 µM (active)
O=[N+]([O-])c1ccc2nc(-c3ccc(OC(F)F)cc3)cn2c1	-8.69%	–
COc1ccc(C(=O)Nc2ccc3[nH]ccc3c2)cc1	–	2.33 µM (active)
CC(C)(C)c1ccc2c(c1)OC(C(=O)N/N=C/c1ccc([N+](=O)[O-])o1)CO2 (configuration not stated)	-12.1%	–
COC(=O)c1cc(NC(=O)c2cc(C(C)(C)C)nn2Cc2ccc(F)cc2)ccc1N1CCOCC1	0.619%	–
Cc1ccc(-n2c(C)cc(C(=O)COc3cccnc3[N+](=O)[O-])c2C)cc1	12.6%	–
COCCNC(=O)/C(C#N)=C/c1ccc(O)c([N+](=O)[O-])c1	9.93%	–
O=C(COc1cccnc1[N+](=O)[O-])Nc1cccc(S(=O)(=O)N2CCCCC2)c1	7.3%	–
CNc1nnc(-c2ccc(N(C)C)cc2)s1	–	4.14 µM (active)
O=[N+]([O-])c1nn(-c2ccccc2)[n+]([O-])c1N1CCN(c2ccccc2)CC1	20.5%	–
O=C(CSc1nnc(NC(=O)c2c(F)cccc2F)s1)Nc1ccc(F)cc1	5.56%	–
O=c1[nH]c(=O)c2cc([N+](=O)[O-])cc([N+](=O)[O-])c2[nH]1	26.1%	–
Cc1ccc([C@@H]2CC=C(C(=O)O)[C@H](c3ccccc3)N2S(=O)(=O)c2ccc(C)cc2)cc1	3.15%	–
O=C(NC(=S)Nc1ccc(CN2CCOCC2)cc1)c1ccc([N+](=O)[O-])cc1Cl	8.14%	–
CC1=NN(c2nc3ccccc3[nH]2)C(=O)/C1=C/N(C)C	–	0.927 µM (active)
Cc1ccc(-c2[nH][nH]c(=O)c(=O)c2N=Nc2ccccc2)cc1	2.65%	–
Cc1cc(C(=O)N/N=C/c2ccc(O)c([N+](=O)[O-])c2)n[nH]1	4.19%	–
O=C(CN1C(=O)c2ccccc2S1(=O)=O)c1ccc2c(c1)OCCO2	–	2.07 µM (active)
